# According to PubChem BioAssay (NCI):
# Compounds without any hit were thinned out: in the full panel of roughly 83,000, 20% have a hit.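 Each cell line was grown in a 96-well plate and treated with one concentration of compound for 48 hours. Values below 10 were considered active.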 Values without a mark were called inactive. Calls of active or inactive are those of the source.
# Columns and labels:
# Assay in all cases: NCI-60 one-dose screen, 48 h (100 = growth as untreated, 0 = no growth, -100 = all killed)
# Settings in all cases: 10 µM
# NCI-H23 lung = test system: NCI-H23 lung
# NCI-H226 lung = test system: NCI-H226 lung
# NCI-H322M lung = test system: NCI-H322M lung
# HOP-62 NSCLC = test system: HOP-62 NSCLC
# NCI-H460 lung = test system: NCI-H460 lung
# HOP-92 NSCLC = test system: HOP-92 NSCLC
# NCI-H522 lung = test system: NCI-H522 lung
# A549/ATCC NSCLC = test system: A549/ATCC NSCLC
# 786-0 renal = test system: 786-0 renal
# COLO 205 colon = test system: COLO 205 colon
# DU-145 prostate = test system: DU-145 prostate
# K-562 leukemia = test system: K-562 leukemia
# MALME-3M melanoma = test system: MALME-3M melanoma
# MDA-MB-231 breast = test system: MDA-MB-231 breast
# RXF 393 renal = test system: RXF 393 renal
# SF-268 CNS = test system: SF-268 CNS
# SF-295 CNS = test system: SF-295 CNS
# SF-539 CNS = test system: SF-539 CNS
# UACC-257 melanoma = test system: UACC-257 melanoma
# M14 melanoma = test system: M14 melanoma
SMILES,growth (NCI-H23 lung) [%],growth (NCI-H226 lung) [%],growth (NCI-H322M lung) [%],growth (HOP-62 NSCLC) [%],growth (NCI-H460 lung) [%],growth (HOP-92 NSCLC) [%],growth (NCI-H522 lung),growth (A549/ATCC NSCLC) [%],growth (786-0 renal) [%],growth (COLO 205 colon),growth (DU-145 prostate) [%],growth (K-562 leukemia),growth (MALME-3M melanoma) [%],growth (MDA-MB-231 breast),growth (RXF 393 renal),growth (SF-268 CNS) [%],growth (SF-295 CNS) [%],growth (SF-539 CNS),growth (UACC-257 melanoma) [%],growth (M14 melanoma)
CCCCCCCCCCN=C(c1ccc(N(C)C)cc1)c1ccc(N(C)C)cc1,27.8,57.6,44.6,29.4,12.1,47.9,2.43% (active),30.5,48.8,6.54% (active),28.5,10.1%,62,49.5%,3.59% (active),57.5,14,10.9%,28.3,-18% (active)
COc1ccc(-c2nc(NC(=O)CS(=O)(=O)c3ccc(F)cc3)sc2C)cc1,37,93.9,69.5,65.3,59.2,37,49%,54.2,60.9,88.8%,79,26.4%,55.2,-37.1% (active),14.4%,65.3,25.1,73.6%,65.1,44%
COc1ccccc1NC1=C(N2CCCCC2)C(=O)c2ccccc2C1=O,98.7,84.5,80.9,98.8,87.9,57.9,82.5%,74.4,87.5,92.3%,105,75.5%,96.9,83%,67.1%,88.8,67.1,93.6%,76.7,89.9%
COc1ccc(C2C=C(c3ccc(Cl)c(Cl)c3)N=C3SC(C)=CN32)cc1OC (stereo not given),64,79.7,71.7,82.3,70.2,47.2,57.9%,58.6,78.8,72.1%,83.6,59.5%,87.3,46.1%,66.4%,63.2,42.5,90.7%,79.7,71%
C=CCOc1ccc2c(c1)CC=C1[C@@H]2CC[C@]2(C)C(=O)/C(=N/O)C[C@@H]12,95.1,96.1,81.2,103,60.3,101,80.7%,84.3,79.2,91.3%,91.7,8.09% (active),96.2,90.2%,53.7%,76.3,64.3,46.1%,117,79.4%
CCn1nc(-c2ccccn2)c2cccnc2c1=S,36.8,93.8,87.3,98,53.7,73.4,70.5%,44.8,106,30.9%,97,35.7%,68.4,53.3%,110%,94.8,78.1,89.1%,35.8,65%
Nc1nc2c(ncn2C2OC3COP(=O)(O)OC4C(COP(=O)(O)OC2C3O)OC(n2cnc3c(N)ncnc32)C4O)c(=O)[nH]1 (stereo not given),106,75.6,105,94,108,109,103%,109,103,98.1%,107,92.5%,106,114%,114%,102,96.9,0.807% (active),112,106%
CC(C)C(C)C(N)C(=O)O (stereo not given),97.8,102,99,89.9,109,86.8,91.2%,104,92.8,108%,105,90.8%,95.9,125%,108%,107,117,101%,108,94.1%
